The structures appear in SMILES notation. Out of some 2,300 compounds screened, about 1,200 (52%) were called active. Another 34% or so got no clear call; they are omitted. Calls come from the whole dose curve; as a rule, active = well fitted inhibition curve with a large enough effect; inconclusive = small, poorly fitted or top-dose-only effect, or effect the other way; inactive = no such curve, though single readings can be large or run the other way. The set was probably picked from earlier hits. This is one part of the list.
% is set by controls: 0 for no effect and ±100 for the full control effect; potency is the fitted concentration of half-maximal effect.

The assay is described as follows: Confirmation screen for delayed death inhibitors of the malarial parasite plastid, 48 hour incubation. Note: nearly all actives have a fitted effect of over 65% in size. The following applies: P. falciparum-infected erythrocytes, luciferase growth; series mostly up to 28.7 µM; activity change, negative = inhibition: at the top concentration. In short, it runs like this:
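Erythrocytes infected with luciferase-expressing P. falciparum (2% hematocrit, 0.1% parasitemia) incubated with compounds 48 hours at 37 C, 5% CO2, in RPMI/Albumax. Growth inhibition scored as reduced luminescence after detection reagent.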
For `Cc1nn(C(C)C(=O)NCCCc2ccccc2)c(=O)c2nn(-c3ccccc3)c(C)c12` (stereo unspecified), the Potency is 12.6 µM (active).
On the same count and under the same terms, to `Cc1cc(=O)oc2c1ccc1oc(/C(=N/O)c3ccccc3)c(C)c12` belongs 7.94 µM (active); to `O=C(c1ccc2c(c1)N(Cc1cccc(Cl)c1)C(=O)c1ccccc1S2(=O)=O)N1CCN(c2ccccn2)CC1`, 3.98 µM (active); to `Cc1ccc(-c2nc(-c3cccnc3)sc2CC(=O)Nc2ccc(C)c(Cl)c2)cc1`, 4.47 µM (active).
On the same count and under the same terms, to `CC(C)(C)C(=O)/C(=C\c1cccc([N+](=O)[O-])c1)n1cncn1` belongs 14.1 µM (active).
On the same count and under the same terms, as for `CCCCCCCCCC[n+]1cccc2c3ccccc3ccc21`, the figure is 0.891 µM (active).
Turning to `COc1ccc([N+](=O)[O-])c(S(=O)(=O)c2ccccc2)n1`, the “activity change, negative = inhibition” value was -55.2% (inactive).
Still for that read-out and setting: as for `CN(C)c1ccc(CNc2ncnc3sccc23)cc1`, the figure is -16% (inactive).
For the compound `O=C(Nc1cccc([N+](=O)[O-])c1)c1ccc2nsnc2c1`, the “activity change, negative = inhibition” value was -9.9% (inactive).
Same read-out and setting: as for `Cc1cc(C)c(/C=C(\C#N)C(N)=S)c(C)c1`, the figure is -25.2% (inactive).
As to `CCN1CCCC1CNC(=O)CS(=O)(=O)Cc1nc(-c2ccccc2C)oc1C` (stereo unspecified), the Potency is 11.2 µM (active).
In the case of `COC(=O)c1ccc(COc2ccccc2/C=N/O)o1`, the “activity change, negative = inhibition” value is -21.8% (inactive).
As to `CN(CCOc1ccccc1)C(=O)C1CCC(=O)N(CCN2CCOCC2)C1` (stereo unspecified), the “activity change, negative = inhibition” value is -9.41% (inactive).
On to `CC(NC(=O)CCl)c1ccccc1Br` (stereo unspecified), for which the Potency was 2.24 µM (active).
On the same count and under the same terms, to `CCN1CCN(c2ccc(S(=O)(=O)N3CCCCC3)cc2NC(=O)COc2cc(C)ccc2Cl)CC1` belongs 14.1 µM (active); to `CC(C)C[C@@H](NC(=O)[C@H](Cc1ccccc1)NC(=O)c1cnccn1)B(O)O`, 0.178 µM (active); to `COc1ccc(C2CC(=O)C3=C(C2)Nc2ccccc2NC3c2coc3ccccc3c2=O)cc1OC` (stereo unspecified), 1.26 µM (active).
Take `Cc1ccnc(NCc2cccc3ccccc23)c1`: the Potency is 12.6 µM (active).
Take `COc1ccc(S(=O)(=O)N(C)c2ccc(C(=O)Nc3cccnc3)cc2)cc1OC`: the Potency was 14.1 µM (active).
For the compound `COC(=O)C1=C(C)Nc2ncnn2C1c1ccccn1` (stereo unspecified), the “activity change, negative = inhibition” value was -2.2% (inactive).
For the compound `CSc1ccccc1OCc1cc(C(=O)NCCn2ccnc2C)no1`, the “activity change, negative = inhibition” value is 15.8% (inactive).
Regarding `Nc1ccc(-c2c3ccc(=O)cc-3oc3cc(O)ccc23)c(C(=O)O)c1`, the “activity change, negative = inhibition” value was 3.65% (inactive).
`COc1cc(C(=O)/C=C/c2cccnc2)ccc1O`: the Potency was 12.6 µM (active).
Same read-out and setting: as for `N#C/C(=C\c1ccc(-c2ccc(C(=O)O)cc2)o1)C(=O)Nc1ccc(F)cc1`, the figure is 14.1 µM (active); as for `COc1ccc2[nH]c3c(NCCN(C(C)C)C(C)C)ncnc3c2c1`, 5.62 µM (active); as for `O=C(Nc1ccc(N2CCOCC2)c(Cl)c1)c1cc2ccccc2o1`, 2.51 µM (active).
Same read-out and setting: as for `COc1ccc(C2CC(c3cccs3)=NN2C(=O)CSc2nnc(N)s2)cc1OC` (stereo unspecified), the figure is 14.1 µM (active).
Turning to `COc1ccc(C)cc1NC(=O)C(Sc1nnc(Nc2cc(C)ccc2OC)s1)c1ccccc1` (stereo unspecified), the Potency is 14.1 µM (active).
On to `COc1ccc(C(C)(C)C)cc1NC(=O)c1[nH]c(C)c(C(C)=O)c1C`, for which the Potency was 7.94 µM (active).
For `Cc1cccc(-c2c(NC(=O)c3ccco3)oc3ccc(Cl)cc3c2=O)c1`, the “activity change, negative = inhibition” value is -26.2% (inactive).
For `O=C(Nc1ccc(N2CCN(C(=O)c3cccs3)CC2)cc1)c1ccc([N+](=O)[O-])o1`, the Potency is 3.55 µM (active).
Still for that read-out and setting: to `O=C(COC(=O)c1c2c(nc3ccccc13)CCN(Cc1ccccc1)C2)Nc1c(F)cccc1F` belongs 6.31 µM (active).
Still for that read-out and setting: to `C[C@@H](CN1C2=NC[C@H](Cc3ccc(O)cc3)N2C[C@H]1Cc1ccc(O)cc1)NC(=O)CCC1CCCCC1` belongs 8.91 µM (active).
With `CC(C)(C)c1nc(SCC(=O)Nc2ccc(N3CCOCC3)cc2)c2ccccc2n1`, the Potency was 11.2 µM (active).
As to `CC(=O)Nc1cccc(Oc2ncnc3scc(-c4ccc(C(C)C)cc4)c23)c1`, the Potency is 11.2 µM (active).
Still for that read-out and setting: to `O=C(Nc1ccccc1C(F)(F)F)N1CCN(c2ccc3nnc(-c4ccc(F)cc4)n3n2)CC1` belongs 7.08 µM (active); to `Cc1ccc(S(=O)(=O)N(CC(=O)NCc2ccco2)c2ccccc2C)cc1`, 12.6 µM (active).
The same measure, in the same setting: as for `Cc1cc(Sc2nnc(N)s2)c2ccccc2n1`, the figure is 10 µM (active); as for `Cc1cc(C)cc(NC(=O)c2ccc(CN3CCc4ccccc4C3)cc2)c1`, 14.1 µM (active).
Same read-out and setting: as for `Cc1cccc(-c2ccc3ncnc(NCc4cccs4)c3c2)c1`, the figure is 7.08 µM (active).
Turning to `O=S1(=O)Nc2c(ccc3cccnc23)-c2ccccc21`, the Potency is 1.78 µM (active).
Consider `COCCCNC(=O)c1cc2cc3cc(OC)ccc3nc2o1`, for which the Potency is 5.01 µM (active).
In the case of `Cc1ccc(C)c(N(CC(=O)Nc2cc(Cl)ccc2Oc2ccccc2)S(C)(=O)=O)c1`, the Potency was 11.2 µM (active).
Turning to `Cc1[nH]c(C)c(C(=O)/C=C/c2ccc([N+](=O)[O-])cc2)c1C`, the Potency was 12.6 µM (active).
With `COc1ccc(/C=C2\N=C(SC)N(c3ccccc3OC)C2=O)cc1`, the Potency is 14.1 µM (active).
On the same count and under the same terms, to `O=C(COc1ccccc1Cl)NC(=S)N1CCc2ccccc21` belongs 12.6 µM (active).
In the case of `COCCNCC(=O)NC12CC3CC(CC(C3)C1)C2`, the “activity change, negative = inhibition” value is 7.82% (inactive).
On the same count and under the same terms, as for `CCCN(CCC)CCNC(=O)C1c2ccccc2C(=O)N2CCc3ccccc3C12` (stereo unspecified), the figure is -12.8% (inactive).
With `COc1cc(OC)c2c(-c3cccc(-c4cccc(N)c4)c3)cc(=O)oc2c1`, the Potency was 10 µM (active).
Consider `CCN1CCN(c2ccc(NC(=O)c3ccc([N+](=O)[O-])o3)cc2Cl)CC1`, for which the Potency is 7.94 µM (active).
`CSc1c[n+]2c(n1C)CCC2`: the “activity change, negative = inhibition” value is 4.49% (inactive).
As for `Nc1nc(N)nc(-c2cc([N+](=O)[O-])ccc2O)n1`, the “activity change, negative = inhibition” value is -11.4% (inactive).
Consider `O=C1Nc2ccccc2/C1=C/C(=O)c1cccs1`, for which the “activity change, negative = inhibition” value was -23.8% (inactive).
For the compound `Cc1nc([N+](=O)[O-])c(Sc2nc3ccccc3n2C)n1Cc1ccccc1`, the Potency is 15.8 µM (active).
Same read-out and setting: to `CCOc1ccc2c(c1)C(c1ccccc1)=NNC(c1ccccc1)=N2` belongs 12.6 µM (active).
On to `Cc1cc(NC(=O)CSc2sc3c(O)cc(=O)[nH]c3c2C#N)ccc1Br`, for which the Potency was 14.1 µM (active).
Same read-out and setting: as for `CC[N+](CC)(CC)CCCCOc1ccc2c(c1)C(=O)c1cc(OCCCC[N+](CC)(CC)CC)ccc1-2`, the figure is 0.0398 µM (active).
Same read-out and setting: as for `COc1ccc(-n2c(C)cc(C(=O)COC(=O)Cc3n[nH]c(=O)c4ccccc34)c2C)cc1`, the figure is 5.62 µM (active); as for `COc1cccc(C(=O)NNc2c3ccccc3nc3ccccc23)c1`, 10 µM (active).
As for `Cc1ccc2cc3cc(C(=O)NCCCN4CCCC4=O)oc3nc2c1`, the Potency was 3.16 µM (active).
Turning to `COc1ccc(-c2nc3c(c(=O)c4ccccc4n3C)c(=O)n2Cc2ccccc2)cc1`, the Potency was 10 µM (active).

The record behind these values is PubChem BioAssay AID504850 (National Center for Advancing Translational Sciences (NCATS), 2011).
